Records with an inconclusive call do not appear. Activity calls are given as the source filed them. How the source made its calls: active means hit-call score of the fitted dose curve at least 0.9, where 1 is the maximum; inconclusive means response in the unintended direction; inactive means score below 0.9.
Experiments:
[1] = molecular target: Cytochrome P450 2C19 (Homo sapiens) (UniProt P33261); experiment: NVS_ADME_hCYP2C19: NovaScreen (NVS) CYP450-related Enzyme Activity (ADME) Assay for human CYP2C19 (AID 2283113);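 on AC50: potency for inhibition seen as loss of fluorescent signal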
In short: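 Cell-free recombinant human CYP2C19 from insect cells, fluorescent substrate; activity read by fluorescence intensity 1 h after dosing. Primary screen in duplicate at 10 uM; actives retested in concentration series. Signal loss versus acetonitrile negative control.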

[2] = molecular target: human Caspase 5 (CASP5), CASP5 (gene 838) (UniProt P51878); experiment: NVS_ENZ_hCASP5: NovaScreen (NVS) Enzymatic Assay for human Caspase 5 (CASP5) (AID 2283137)
In short: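 Loss of fluorescent signal versus DMSO scored for E. coli-derived human CASP5 cleaving a fluorescent substrate, 2 h post-dosing; compounds first tested at 25 uM in duplicate, hits rerun in concentration series with 50 uM top concentration.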

[3] = molecular target: human Caspase 4 (CASP4), CASP4 (gene 837) (UniProt P49662); experiment: NVS_ENZ_hCASP4: NovaScreen (NVS) Enzymatic Assay for human Caspase 4 (CASP4) (AID 2283143)
In short: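 Compounds were first tested in duplicate at 25 uM, and hits were titrated singly to a 50 uM maximum. Recombinant protease from E. coli was read by fluorescence 2 h post-dose, and activity loss was fitted against the DMSO baseline.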

[4] = molecular target: human Dual Specificity Protein Phosphatase 3 (DUSP3), DUSP3 (gene 1845) (UniProt P51452); experiment: NVS_ENZ_hDUSP3: NovaScreen (NVS) Enzymatic Assay for human Dual Specificity Protein Phosphatase 3 (DUSP3) (AID 2283152);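 further: phosphatase activity of recombinant human DUSP3 on a fluorogenic substrate without cells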
In short: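 Cell-free fluorescence-intensity enzyme activity assay with recombinant protein and substrate; loss of signal fitted relative to DMSO baseline. Primary screen in duplicate at 25 uM, actives then run in concentration series; measured 0 h after dosing.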

[5] = molecular target: human Elastase, ELANE (gene 1991) (UniProt P08246); experiment: NVS_ENZ_hElastase: NovaScreen (NVS) Enzymatic Assay for human Elastase (AID 2283153)
In short: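 Concentration-response to 50 uM max, run singly for chemicals passing a threshold (e.g., 30% inhibition) in a duplicate 25 uM single-point screen. Neutrophil-derived human elastase, absorbance read-out of enzyme activity at 1.5 h; DMSO baseline.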

[6] = molecular target: human Beta-secretase (BACE), BACE1 (gene 23621) (UniProt P56817); experiment: NVS_ENZ_hBACE: NovaScreen (NVS) Enzymatic Assay for human Beta-secretase (BACE) (AID 2283140);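 further: hits are inhibitors that reduce fluorescent substrate signal versus DMSO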
In short: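 Enzyme from SF9 cells was incubated 1 hour with compound and fluorogenic substrate, activity read by fluorescence. Single-concentration duplicates at 25 uM preceded concentration-response follow-up; fitting relative to DMSO baseline.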

[7] = molecular target: human Casein Kinase 1-delta (CK1D), CSNK1D (gene 1453) (UniProt P48730); experiment: NVS_ENZ_hCK1D: NovaScreen (NVS) Enzymatic Assay for human Casein Kinase 1-delta (CK1D) (AID 2283148)
In short: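 Recombinant human CK1-delta, cell-free; fluorescent substrate with electrophoretic mobility-shift separation of product, read 1 h after dosing. Single 25 uM duplicate screen, then concentration-response up to 50 uM; loss of signal vs DMSO.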

[8] = molecular target: human Colony Stimulating Factor 1 Receptor (CSF1R), CSF1R (gene 1436) (UniProt P07333); experiment: NVS_ENZ_hCSF1R: NovaScreen (NVS) Enzymatic Assay for human Colony Stimulating Factor 1 Receptor (CSF1R) (AID 2283150)
In short: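 Compounds screened in duplicate at 25 uM, then concentration-response (top 50 uM) for those passing threshold such as 30% inhibition; recombinant CSF1R activity measured 1 h post-dosing via fluorescent substrate/product mobility-shift separation, loss of signal versus DMSO.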

[9] = molecular target: human AKT serine/threonine Kinase 1 (AKT1), AKT1 (gene 207) (UniProt P31749); experiment: NVS_ENZ_hAKT1: NovaScreen (NVS) Enzymatic Assay for human AKT serine/threonine Kinase 1 (AKT1) (AID 2283138)
In short: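 Screening first at 25 uM (duplicate), with threshold-passing chemicals re-tested in concentration series to a 50 uM maximum. Kinase activity read by fluorescence with mobility-shift separation of substrate and product, 1 h after dosing, DMSO baseline.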

[10] = molecular target: human AKT serine/threonine Kinase 2 (AKT2), AKT2 (gene 208) (UniProt P31751); experiment: NVS_ENZ_hAKT2: NovaScreen (NVS) Enzymatic Assay for human AKT serine/threonine Kinase 2 (AKT2) (AID 2283141)
In short: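 Cell-free fluorescence/electrophoretic mobility shift readout of recombinant human AKT2 activity, 1 h after chemical dosing. Duplicate primary screen at 25 uM, then singleton concentration-response up to 50 uM; loss of signal versus DMSO baseline.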

Sequence of human Elastase, ELANE (gene 1991) (P08246 whole entry, looked up): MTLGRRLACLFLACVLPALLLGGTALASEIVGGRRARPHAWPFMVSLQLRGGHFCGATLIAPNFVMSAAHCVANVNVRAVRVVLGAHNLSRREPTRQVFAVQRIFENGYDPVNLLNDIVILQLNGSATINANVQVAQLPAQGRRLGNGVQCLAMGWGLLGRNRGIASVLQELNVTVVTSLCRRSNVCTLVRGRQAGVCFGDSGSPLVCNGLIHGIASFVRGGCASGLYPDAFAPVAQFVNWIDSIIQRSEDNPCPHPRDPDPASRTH
Sequence of human Dual Specificity Protein Phosphatase 3 (DUSP3), DUSP3 (gene 1845) (P51452 whole entry, looked up): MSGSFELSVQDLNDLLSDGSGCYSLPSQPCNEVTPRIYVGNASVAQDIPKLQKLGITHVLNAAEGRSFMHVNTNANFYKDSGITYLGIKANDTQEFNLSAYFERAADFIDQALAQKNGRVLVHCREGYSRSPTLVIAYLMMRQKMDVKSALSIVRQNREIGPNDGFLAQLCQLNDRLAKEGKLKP
Sequence of human Beta-secretase (BACE), BACE1 (gene 23621) (P56817 whole entry, looked up): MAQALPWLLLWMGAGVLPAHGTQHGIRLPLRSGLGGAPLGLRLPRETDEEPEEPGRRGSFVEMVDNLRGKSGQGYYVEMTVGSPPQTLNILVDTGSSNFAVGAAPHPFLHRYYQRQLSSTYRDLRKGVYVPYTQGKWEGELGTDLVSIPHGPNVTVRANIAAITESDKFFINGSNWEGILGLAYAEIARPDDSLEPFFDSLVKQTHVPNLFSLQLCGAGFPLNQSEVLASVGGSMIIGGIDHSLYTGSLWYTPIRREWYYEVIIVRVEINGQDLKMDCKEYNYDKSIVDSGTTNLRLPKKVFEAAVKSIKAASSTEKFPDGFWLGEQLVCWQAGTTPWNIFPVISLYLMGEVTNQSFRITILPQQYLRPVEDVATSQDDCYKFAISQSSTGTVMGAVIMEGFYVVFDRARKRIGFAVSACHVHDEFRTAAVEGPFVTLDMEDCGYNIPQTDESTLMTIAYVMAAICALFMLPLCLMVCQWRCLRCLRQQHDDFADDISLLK
Sequence of human Caspase 4 (CASP4), CASP4 (gene 837) (P49662 whole entry, looked up): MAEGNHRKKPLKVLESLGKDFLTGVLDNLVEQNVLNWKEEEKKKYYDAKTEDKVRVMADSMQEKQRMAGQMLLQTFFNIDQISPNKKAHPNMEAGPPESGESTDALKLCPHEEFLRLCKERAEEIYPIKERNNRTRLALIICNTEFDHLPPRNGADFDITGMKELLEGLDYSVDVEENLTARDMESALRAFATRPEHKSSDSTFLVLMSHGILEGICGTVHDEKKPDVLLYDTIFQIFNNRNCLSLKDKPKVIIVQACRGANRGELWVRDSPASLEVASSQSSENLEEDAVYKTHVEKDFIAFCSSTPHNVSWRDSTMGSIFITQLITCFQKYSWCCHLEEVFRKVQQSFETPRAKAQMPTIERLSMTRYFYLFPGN
Sequence of human Caspase 5 (CASP5), CASP5 (gene 838) (P51878 whole entry, looked up): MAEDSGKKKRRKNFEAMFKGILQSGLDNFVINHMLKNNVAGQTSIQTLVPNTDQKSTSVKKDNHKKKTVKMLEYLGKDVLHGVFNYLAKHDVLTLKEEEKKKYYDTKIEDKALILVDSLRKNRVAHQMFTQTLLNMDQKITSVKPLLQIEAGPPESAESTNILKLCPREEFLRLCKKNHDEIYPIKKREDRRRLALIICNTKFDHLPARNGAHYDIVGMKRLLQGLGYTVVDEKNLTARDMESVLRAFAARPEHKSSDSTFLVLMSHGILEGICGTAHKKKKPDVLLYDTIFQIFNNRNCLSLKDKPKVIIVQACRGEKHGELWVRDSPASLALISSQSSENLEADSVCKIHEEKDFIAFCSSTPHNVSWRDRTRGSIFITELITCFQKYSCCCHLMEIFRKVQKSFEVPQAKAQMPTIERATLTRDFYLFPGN
Sequence of human AKT serine/threonine Kinase 1 (AKT1), AKT1 (gene 207) (P31749 whole entry, looked up): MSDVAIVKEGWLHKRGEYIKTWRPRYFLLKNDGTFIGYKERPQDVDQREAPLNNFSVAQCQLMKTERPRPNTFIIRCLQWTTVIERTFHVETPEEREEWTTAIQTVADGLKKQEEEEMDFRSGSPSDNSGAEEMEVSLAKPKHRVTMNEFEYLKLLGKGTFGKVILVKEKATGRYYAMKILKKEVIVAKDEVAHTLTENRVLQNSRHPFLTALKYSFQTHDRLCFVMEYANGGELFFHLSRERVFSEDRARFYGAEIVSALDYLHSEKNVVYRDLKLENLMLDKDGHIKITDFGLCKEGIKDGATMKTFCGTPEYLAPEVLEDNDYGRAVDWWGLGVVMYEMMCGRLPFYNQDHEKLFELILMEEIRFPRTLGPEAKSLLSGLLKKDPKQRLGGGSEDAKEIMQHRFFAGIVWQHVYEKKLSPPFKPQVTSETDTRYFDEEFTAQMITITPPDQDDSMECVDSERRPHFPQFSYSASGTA
Sequence of human Colony Stimulating Factor 1 Receptor (CSF1R), CSF1R (gene 1436) (P07333 whole entry, looked up): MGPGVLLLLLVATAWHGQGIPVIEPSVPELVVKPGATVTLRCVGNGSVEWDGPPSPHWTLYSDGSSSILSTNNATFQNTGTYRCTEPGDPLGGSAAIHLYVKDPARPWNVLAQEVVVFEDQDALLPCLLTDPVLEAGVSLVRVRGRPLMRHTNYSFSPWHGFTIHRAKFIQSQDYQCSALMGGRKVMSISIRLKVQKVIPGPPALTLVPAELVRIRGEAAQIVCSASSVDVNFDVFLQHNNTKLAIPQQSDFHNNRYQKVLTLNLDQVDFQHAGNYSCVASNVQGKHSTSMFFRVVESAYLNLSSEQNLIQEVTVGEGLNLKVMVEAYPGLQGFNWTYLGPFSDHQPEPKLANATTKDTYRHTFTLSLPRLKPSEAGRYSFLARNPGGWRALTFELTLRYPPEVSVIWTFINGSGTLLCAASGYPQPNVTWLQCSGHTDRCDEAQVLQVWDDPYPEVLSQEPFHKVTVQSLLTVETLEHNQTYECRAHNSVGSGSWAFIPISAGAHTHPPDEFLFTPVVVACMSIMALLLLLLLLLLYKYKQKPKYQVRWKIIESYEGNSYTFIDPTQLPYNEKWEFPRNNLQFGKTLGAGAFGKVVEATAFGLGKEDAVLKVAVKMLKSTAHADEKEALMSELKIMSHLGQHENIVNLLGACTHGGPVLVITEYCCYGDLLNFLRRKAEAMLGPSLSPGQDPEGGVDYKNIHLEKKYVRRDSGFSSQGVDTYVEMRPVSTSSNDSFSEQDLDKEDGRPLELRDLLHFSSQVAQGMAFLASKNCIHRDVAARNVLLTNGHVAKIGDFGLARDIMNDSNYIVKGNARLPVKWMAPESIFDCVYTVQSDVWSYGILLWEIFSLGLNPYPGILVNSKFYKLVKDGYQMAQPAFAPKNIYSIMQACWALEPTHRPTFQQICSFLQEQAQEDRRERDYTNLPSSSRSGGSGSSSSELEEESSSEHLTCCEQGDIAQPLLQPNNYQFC
Sequence of human AKT serine/threonine Kinase 2 (AKT2), AKT2 (gene 208) (P31751 whole entry, looked up): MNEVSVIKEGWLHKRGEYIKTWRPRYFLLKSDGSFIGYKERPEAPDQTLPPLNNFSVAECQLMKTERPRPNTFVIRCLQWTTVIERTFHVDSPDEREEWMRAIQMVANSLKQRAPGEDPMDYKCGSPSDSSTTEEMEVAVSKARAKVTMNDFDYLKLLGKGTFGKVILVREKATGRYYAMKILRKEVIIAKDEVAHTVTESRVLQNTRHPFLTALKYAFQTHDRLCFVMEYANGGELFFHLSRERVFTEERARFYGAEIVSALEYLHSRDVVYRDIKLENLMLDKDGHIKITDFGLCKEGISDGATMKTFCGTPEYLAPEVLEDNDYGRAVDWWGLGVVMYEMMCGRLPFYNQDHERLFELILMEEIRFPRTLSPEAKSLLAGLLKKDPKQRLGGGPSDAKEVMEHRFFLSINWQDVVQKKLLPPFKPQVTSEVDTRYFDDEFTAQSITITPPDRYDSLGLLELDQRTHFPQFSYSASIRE
Sequence of human Casein Kinase 1-delta (CK1D), CSNK1D (gene 1453) (P48730 whole entry, looked up): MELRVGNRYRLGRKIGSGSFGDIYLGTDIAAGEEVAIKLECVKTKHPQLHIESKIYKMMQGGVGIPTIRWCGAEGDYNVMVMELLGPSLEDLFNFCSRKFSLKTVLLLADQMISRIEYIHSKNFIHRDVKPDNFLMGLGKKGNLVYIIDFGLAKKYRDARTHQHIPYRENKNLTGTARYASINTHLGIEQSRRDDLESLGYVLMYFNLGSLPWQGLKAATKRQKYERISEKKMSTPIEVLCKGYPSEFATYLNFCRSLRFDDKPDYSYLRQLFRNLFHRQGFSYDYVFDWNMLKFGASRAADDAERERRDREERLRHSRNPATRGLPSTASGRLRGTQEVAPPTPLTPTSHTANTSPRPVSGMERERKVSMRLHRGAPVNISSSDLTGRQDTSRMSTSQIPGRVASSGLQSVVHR

c1ccc(C[n+]2cccc3ccccc32)cc1
AC50 [1]: 4.78 µM (active)

CCN(Cc1cccnc1)C(=O)c1cccc(Cl)c1[C@]1(C)C(=O)N(Cc2ccc(OC)cc2OC)c2ccc(Cl)cc21
AC50 [1]: 1.01 µM (active)
outcome [2]: inactive
outcome [3]: inactive
AC50 [4]: 14.1 µM (active)
AC50 [5]: 3.84 µM (active)

O=C(O)Cc1cc(I)c(Oc2ccc(O)c(I)c2)c(I)c1
outcome [1]: inactive
outcome [6]: inactive
outcome [7]: inactive
outcome [8]: inactive

OC12N=C(c3ccccc3)SC1Cc1cc(Cl)ccc12 (stereo not given)
AC50 [1]: 0.245 µM (active)
AC50 [4]: 4.92 µM (active)

CC1(C)NC(=O)N(c2ccc([N+](=O)[O-])c(C(F)(F)F)c2)C1=O
AC50 [1]: 2.81 µM (active)

CC(C)(O)c1ccc(CNC(=O)c2cccnc2Oc2ccc3nonc3c2)cc1
AC50 [1]: 10.9 µM (active)
outcome [9]: inactive

C[C@]12CC[C@@H]3c4ccc(O)cc4CC[C@H]3[C@@H]1CC[C@H]2O
AC50 [1]: 0.649 µM (active)
outcome [8]: inactive

CCOC(=O)O[C@H](C)OC(=O)c1ccc2c(c1)cc(C(=O)NC1CCN(C(C)C)CC1)n2Cc1cc(-c2ccc(Cl)s2)on1
AC50 [1]: 5.54 µM (active)
AC50 [6]: 0.447 µM (active)
AC50 [10]: 23.6 µM (active)

CCCCOC(=O)c1ccc(O)cc1
AC50 [1]: 7.75 µM (active)
outcome [6]: inactive

CCN(CC)C(=O)c1cc(S(=O)(=O)Cc2ccccc2)c(N2CCC(c3ccccc3)CC2)cc1N(CC)CCN(C)C
AC50 [1]: 3.48 µM (active)
outcome [3]: inactive

O=C1CCC(C2CCCCC2)CC1
outcome [1]: inactive
AC50 [4]: 22.2 µM (active)
AC50 [5]: 10 µM (active)

CN(C)C(=O)C1(N2CCCCC2)CCN(CC[C@@]2(c3ccc(Cl)c(Cl)c3)CN(C(=O)c3ccccc3)CCO2)CC1
AC50 [1]: 0.393 µM (active)
outcome [6]: inactive
AC50 [5]: 19 µM (active)

Cc1c2ccccc2c(C)c2c1ccc1ccccc12
AC50 [1]: 7.17 µM (active)
outcome [4]: inactive
AC50 [5]: 14.3 µM (active)

CCCCCCCCOC(=O)c1cc(O)c(O)c(O)c1
AC50 [1]: 5.4 µM (active)
AC50 [2]: 25.4 µM (active)
outcome [9]: inactive
outcome [10]: inactive
outcome [3]: inactive
outcome [4]: inactive
AC50 [5]: 12.5 µM (active)

Source: PubChem BioAssay (EPA / NIEHS)
